# Reference: PubChem BioAssay AID488977 (Johns Hopkins Ion Channel Center, 2010)
# About 1,500 (0.48%) of roughly 310,000 compounds were called active.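 The calls were made as follows: active = initial fluorescence not abnormally high and integrated response B-score, plate-corrected, over 3 SD above library mean; inactive = the rest.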 What follows is part of a selection rich in actives, with near analogues and random picks from the rest.
# Molecular target: High affinity choline transporter 1 (Homo sapiens) (UniProt Q9GZV3)
# Experiment: CHT positive allosteric modulators, primary screen, cell-based, membrane potential dye, choline EC20 (AID 488977)
# Conditions: CHT-expressing cells, at 10 µM, LV-AA mutant CHT in HEK293 cells; hits give high values
# Sequence of High affinity choline transporter 1 (Homo sapiens) (Q9GZV3 whole entry, looked up): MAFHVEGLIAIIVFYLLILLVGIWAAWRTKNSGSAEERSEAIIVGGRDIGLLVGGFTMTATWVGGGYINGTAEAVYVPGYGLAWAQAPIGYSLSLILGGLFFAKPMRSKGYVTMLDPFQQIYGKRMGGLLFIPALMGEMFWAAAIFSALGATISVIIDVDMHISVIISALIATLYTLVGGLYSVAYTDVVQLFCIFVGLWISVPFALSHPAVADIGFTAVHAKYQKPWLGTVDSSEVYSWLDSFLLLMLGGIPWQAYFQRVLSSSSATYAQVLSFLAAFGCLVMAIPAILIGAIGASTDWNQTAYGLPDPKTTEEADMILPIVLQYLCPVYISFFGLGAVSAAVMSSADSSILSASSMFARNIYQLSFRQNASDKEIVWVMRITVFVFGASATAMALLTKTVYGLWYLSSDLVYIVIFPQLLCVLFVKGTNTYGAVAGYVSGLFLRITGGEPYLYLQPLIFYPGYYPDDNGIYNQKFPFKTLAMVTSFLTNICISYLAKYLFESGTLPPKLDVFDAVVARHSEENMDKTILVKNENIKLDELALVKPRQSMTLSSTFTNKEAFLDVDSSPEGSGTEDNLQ
row,SMILES,B-score
1,Cc1ccccc1C(=O)NCC(c1ccco1)N1CCc2ccccc21 (centres undefined),7.63 (active)
2,Cc1cc(=O)oc2c(C)c(OC(C)C(=O)NC3CCN(Cc4ccccc4)CC3)ccc12 (centres undefined),6.43 (active)
3,O=C(NCCC1CCCCN1S(=O)(=O)c1ccc(Cl)cc1)C(=O)NCc1ccco1 (centres undefined),inactive
4,COc1ccc(C2CC(=O)Nc3cc(C)c(C)cc32)c(OC)c1OC (centres undefined),inactive
5,O=C(Nc1ncccc1O)c1ccc(C(=O)c2ccccc2)cc1,inactive
6,COc1ccc(C(CNC(=O)c2cccc(NS(=O)(=O)c3ccc(C)c(F)c3)c2)N2CCCC2)cc1 (centres undefined),inactive
7,CC1CCc2[nH]c3ccc(C(=O)N(C)CC(=O)Nc4cccc(F)c4)cc3c2C1 (centres undefined),inactive
8,CC(Sc1nc2ccccc2c(=O)n1Cc1ccco1)C(=O)c1ccccc1 (centres undefined),7.82 (active)
9,Cc1cccc(-c2nc(Nc3ccc(O)cc3)c3ccccc3n2)c1,inactive
10,Cn1c(=O)[nH]c(=O)c2c1nc(N1CCN(CCO)CC1)n2CCSc1nc2ccccc2s1,7.66 (active)
11,Cc1cccc(N(Cc2ccccc2)C(=O)c2ccccc2F)c1,inactive
12,CCCCCCCCCCOC(=O)Cn1c(COc2cccc(OC)c2)[n+](C)c2ccccc21,10.7 (active)
13,Cc1cc2c(cc1C)[n+](C)cn2CC(O)COCC1CC=CCC1 (centres undefined),12.6 (active)
14,CCOC(=O)c1cc2ccccc2n1CC(=O)c1ccccc1,inactive
15,CCCc1cc(=O)oc2c(C)c(OC(C)C(=O)NCC(O)c3ccccc3)ccc12 (centres undefined),inactive
16,COC(=O)c1sc(C(F)(F)F)c(-c2ccccc2)c1S(=O)(=O)N(C)C,9.76 (active)
17,Cc1ccc(-c2c[n+](CC(=O)Nc3ccccc3)c3n2CCC3)cc1,inactive
18,O=C(c1ccccc1F)N(Cc1ccccc1)Cc1ccccc1,6.51 (active)
19,Cc1cc(C)c(S(=O)(=O)N2CCCC2CNC(=O)c2ccc3c(c2)OCO3)c(C)c1 (centres undefined),inactive
20,COc1cccc(CC2(CO)CCCN(Cc3ccc(OC(F)F)cc3)C2)c1 (centres undefined),inactive
21,Cc1sc2ncnc(N3CCC(C(=O)NNC(=O)c4ccc(F)cc4)CC3)c2c1C,inactive
22,COc1ccccc1C(=O)NC(CCSC)C(=O)N1CCN(C/C=C/c2ccccc2)CC1 (centres undefined),inactive
23,O=C(Cc1ccc(S(=O)(=O)N2CCOCC2)s1)N1CCN(c2ccc(C(F)(F)F)cc2[N+](=O)[O-])CC1,inactive
24,O=C(Nc1ccccc1N1CCN(c2ccccc2)CC1)c1cccc(F)c1,7.46 (active)
25,Cc1ccccc1NC(=O)COc1cccc2c1CCNC2=O,inactive

row,SMILES,B-score
1,Cn1c(=O)n(C)c2cc(C(=O)Nc3ccc(Br)cc3)ccc21,inactive
2,Clc1c(OCCCn2ccnc2)ccc2ccccc12,inactive
3,OCc1ccc(-c2ccccc2)c(-c2ccccc2)c1,inactive
4,CCN1C(=O)[C@H]2[C@@H](c3ccc(-c4ccc(OC)cc4)cc3)N[C@@](Cc3ccccc3)(C(=O)OC)[C@H]2C1=O,inactive
5,CSc1ccccc1NC(=O)c1cnc2sc(C)cn2c1=O,inactive
6,CCC(C)(C)NC(=O)c1cc([N+](=O)[O-])ccc1N1CCCCC1,inactive
7,N=c1c2c3c(sc2ncn1CCCN1CCOCC1)CCCCC3,6.58 (active)
8,Cc1ccc(N2CC(C(=O)N3CCC4(CC3)CC(=O)c3ccccc3O4)CC2=O)cc1C (centres undefined),inactive
9,Cc1ccc(-c2cc(=O)[nH]c(NCc3ccccc3)n2)cc1,inactive
10,O=C(NCCC1=CCCCC1)C1CCN(Cc2cnn(-c3ccccc3)c2-n2cccc2)CC1,6.26 (active)
11,CCOC(=O)C(C)Sc1nc2ccccc2c(=O)n1CC1CCCCC1 (centres undefined),inactive
12,C1=C(CCNc2ncnc3c2cnn3-c2ccccc2)CCCC1,inactive
13,CCN1C(=S)N[C@@H](CCc2ccccc2)[C@H](C(=O)OC)[C@H]1C,inactive
14,Cc1cc(C)cc(NC(=O)COc2coc(CN3CCN(c4ccccc4)CC3)cc2=O)c1,inactive
15,Nc1scc[n+]1Cc1cccc2cccnc12,6.75 (active)
16,CC(OC(=O)CCCc1c[nH]c2ccccc12)C(=O)Nc1ccc(S(N)(=O)=O)cc1 (centres undefined),inactive
17,COc1ccc(-c2ccc3nnc(SCC(=O)Nc4ccc(NC(C)=O)cc4)n3n2)cc1,inactive
18,CN(/N=C/c1ccccc1)C(=S)c1ccccc1,inactive
19,O=C1c2ccccc2S(=O)(=O)N1CC(O)Cn1c2ccccc2c2ccccc21 (centres undefined),inactive
20,CCN1C(=O)[C@H]2[C@@H](c3ccc(SC4CCCCC4)c(OC)c3)N[C@@](Cc3ccccc3)(C(=O)OC)[C@H]2C1=O,inactive
21,COc1ccc(/C=N/NC(=O)c2cc(-c3cccc(C)c3)nc3ccccc23)cc1O,inactive
22,COc1cccc(OCCCN2CCCCCC2)c1,inactive
23,CCCCCCSc1ccc([C@@H]2[C@@H]3C(=O)N(CC)C(=O)[C@@H]3[C@]3(C(=O)OC)CCCCN23)cc1OC,inactive
24,CCOC(=O)N1CCN(C(=O)c2ccc(S(=O)(=O)Nc3cccc(C(F)(F)F)c3)cc2)CC1,inactive
25,Cc1ccc(C(=O)NC2CCCC(C)C2C)cc1S(=O)(=O)N1CCCCC1 (centres undefined),inactive

row,SMILES,B-score
1,O=C(CSC1=NS(=O)(=O)c2cc(F)ccc2N1)Nc1ccccc1F,inactive
2,CCOc1ccc(C2c3[nH]c4ccccc4c3CCN2Cc2cn(CC)nc2C)cc1 (centres undefined),inactive
3,N#Cc1ccc(/C=C2\CCn3c2nc2cc(C(=O)O)ccc2c3=O)cc1,6.78 (active)
4,N=c1c2c3c(sc2ncn1N)CCCCC3,inactive
5,COc1cc2c(cc1OC)C(Nc1ccc(S(N)(=O)=O)cc1)=NC(C)(C)C2,9.17 (active)
6,O=C(CSc1nnc(-c2ccccc2)o1)N1CCOCC1,inactive
7,CCCNC(=O)c1ccc(N2CCC3(CC2)CC(c2cccc(Br)c2)=NO3)c(NC(=O)c2ccco2)c1,inactive
8,CC(=O)Nc1ccc(C(=O)Nc2cccc(S(=O)(=O)NC3=NCCC3)c2)cc1,inactive
9,O=C(NCC(c1ccco1)N1CCc2ccccc21)c1cccc(F)c1 (centres undefined),inactive
10,CN(C)C1=NC[C@H](Cc2ccccc2)N1CCc1ccc(F)cc1,inactive
11,Nc1ccccc1SC(C[N+](=O)[O-])c1ccccc1 (centres undefined),inactive
12,COC(=O)c1cc(OC)c(OC)cc1NC(=O)C1CCCO1 (centres undefined),inactive
13,COc1ccc(C(=O)NCc2cn3ccccc3n2)cc1,inactive
14,CCN(CC)CCn1c2c(c(SCC(=O)Nc3ccc(C(C)C)cc3)nc1=O)CCC2,inactive
15,CCn1c(/C=C/Nc2ccccc2)[n+](CC)c2ccc(C(=O)OCC(F)(F)F)cc21,7.01 (active)
16,Cc1ccc(S(=O)(=O)N2CCC(C(=O)NCCC3=CCCCC3)CC2)cc1C,inactive
17,COc1ccc(/C=C2\SC(=S)N(CCCC(=O)NC3CCCC3)C2=O)cc1OC,inactive
18,Cc1c(CCOC(=O)CC23CC4CC(CC(C)(C4)C2)C3)sc[n+]1Cc1ccc([N+](=O)[O-])cc1,8.47 (active)
19,O=C1c2ccccc2C(=O)c2c1cccc2N1CCN(C/C=C/c2ccccc2)CC1,inactive
20,CN(Cc1ccccc1F)C(=O)C(Cc1ccccc1)NC(=O)c1ccccc1 (centres undefined),inactive
21,O=C(C[n+]1cc(-c2ccc(Cl)c(Cl)c2)n2c1CCC2)c1cccs1,inactive
22,CCS(=O)(=O)c1cc([N+](=O)[O-])c(Sc2ccccc2N)s1,inactive
23,CCCCCN(C(=O)CCC(=O)OCCOc1ccc(OC)cc1)c1c(N)n(CCCC)c(=O)[nH]c1=O,inactive
24,Cc1cc(NC(=O)Nc2ccccc2)n(-c2ccccc2)n1,inactive
25,CC(C)CC(CO)N1CCN(C(=O)c2ccc(Cl)cc2Cl)CCC1=O (centres undefined),inactive

row,SMILES,B-score
1,COc1ccccc1C(=O)Nc1ccccc1C(=O)Nc1ccccc1,inactive
2,CN1CCN(c2nc(Nc3ccc(O)cc3)nc3ccccc23)CC1,6.97 (active)
3,CCOC(=O)c1cn(CC)c2cc(F)c(F)cc2c1=O,7.03 (active)
4,O=C1c2ccccc2C(=O)c2c1cccc2N1CCN(Cc2ccccc2)CC1,inactive
5,COc1cccc(N2CC(NC(=O)c3ccc4ccccc4c3)CC2=O)c1 (centres undefined),inactive
6,COc1ccccc1N(C)S(=O)(=O)c1ccc(Cl)c(C(=O)Nc2ccncc2)c1,inactive
7,CC(=O)Oc1ccc(-c2nc3c(C)cccc3c(=O)o2)cc1,inactive
8,COc1cc(OC)c(NC(=O)c2ccc(Br)o2)cc1Cl,inactive
9,CCCCn1c(N)c(N(CC(C)C)C(=O)c2ccc(Br)o2)c(=O)[nH]c1=O,inactive
10,CC(C)c1nc2sc3c(c2c(=O)n1N)CC(C)(C)OC3,inactive
11,CCCCCCCCCCOC(=O)Cn1c(COc2ccc(C)cc2)[n+](C)c2ccccc21,9.75 (active)
12,COc1ccc(Cn2c(-c3ccc(Cl)cc3)c[n+]3ccccc23)cc1,7.07 (active)
13,CN1CCN(c2cc3c(cc2F)c(=O)c(C(=O)O)cn3CCF)CC1,inactive
14,CCN(CC)C(=O)N(CC)Cc1ccccc1,inactive
15,Cc1ccc(C)c(OCCC(=O)Nc2cccc(S(=O)(=O)N3CCCC3)c2)c1,inactive
16,COc1ccc(Nc2nnc(C)c3ccccc23)cc1,inactive
17,CCCCN(C1CCS(=O)(=O)C1)S(=O)(=O)c1ccc(C(C)C)cc1 (centres undefined),inactive
18,Cc1ccc(Oc2nc(-c3ccccn3)nc3ccccc23)cc1,inactive
19,CCn1c(C)cc(=O)cc1-c1ccc(Cl)cc1,inactive
20,OCCCNc1nc(-c2ccccc2)c2cc(Cl)ccc2n1,inactive
21,COc1ccccc1CNC(=O)C1CCN(S(=O)(=O)c2ccc3c(c2)OCCO3)CC1,inactive
22,CN(C(=O)c1cc2c(=O)n3ccccc3nc2s1)C1CCCCC1,inactive
23,CCOC(=O)C1CCN(c2ccc(C(=O)O)cc2[N+](=O)[O-])CC1,inactive
24,C=CCNc1nnc(C)c2ccccc12,7.04 (active)
